Laboratory results published in PubChem BioAssay AID652104 (National Center for Advancing Translational Sciences (NCATS), 2013).
Screen size: about 410,000 compounds; about 7,200 (1.8%) were called active. About 7% were inconclusive and are not listed. The sample holds actives, similar compounds and a random draw of the others, so the mix is not that of the screen. Calls come from the whole dose curve; as a rule, active = well fitted activation curve with a large enough effect; inconclusive = small, poorly fitted or top-dose-only effect, or another doubt; inactive = no such curve, though single readings can be large or run the other way.

Assay: qHTS of TDP-43 Inhibitors; note: nearly all actives have a fitted effect of over 50% in size; for growth rescue (activation): % of control where 0% means no effect
Conditions: TDP-43 expressing yeast growth rescue, BacTiter-Glo, 24 h; series mostly up to 46.1 µM; growth rescue (activation): at the top concentration
Method in brief: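 Luminescence from BacTiter-Glo reports growth of TDP-43-expressing yeast after 24 hr at 30 deg C with compound. Cells were raffinose-pregrown to mid-log, then seeded in galactose medium at OD600=0.02.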
Potency is the fitted concentration of half-maximal effect.

Growth rescue (activation), inactive:
CCN(CC)C(=O)Oc1ccc(Br)cc1C(=O)Nc1ccc(F)c(Cl)c1 17.1%
O=C(NCc1ccc2c(c1)CCN2C(=O)c1ccccc1)c1ccccc1 24.4%
C[n+]1ccc(/C=C/c2c[nH]c3ccccc23)cc1 -10.3%
CCCN(CCC)CCNC(=O)Cn1cnc2sc(C)c(S(=O)(=O)N3CCC(C)CC3)c2c1=O 8.27%
CCCn1c2ccccc2c2cnn(CC(=O)N3CCCC(C(=O)OCC)C3)c(=O)c21 (configuration not stated) 28%
CCOc1cccc(CC(=O)N2CCc3c([nH]c4ccccc34)C2c2ccc(OC)cc2)c1OCC (configuration not stated) -0.232%
CCCNC(=O)C1CCC(Cn2c(=O)c3sccc3n(Cc3ccccc3F)c2=O)CC1 (configuration not stated) 5.85%
CCOc1ccc(CNCc2c(C(=O)O)c(C)n(Cc3cccc(OC)c3)c2C)cc1OC 20.8%
CCOc1ccc(-n2c(SCC(=O)NCc3ccccc3)nc3n[nH]c(C)c3c2=N)cc1 -8.4%
CCOC(=O)c1cnc2c(C)cc(Cl)cc2c1NCCc1ccc(OC)c(OC)c1 15%
CCC(=O)N1CCc2cc(Br)cc(S(=O)(=O)CCC(=O)NCCc3ccc(OC)c(OC)c3)c21 -3.94%
CCOC(=O)c1cnc2c(C)cc(C)cc2c1Nc1ccc(N2CCOCC2)cc1 22.4%
COc1ccc(CNC(=O)C2=Cc3cccc(OC)c3OC2)cc1OC 0% [at 9.22 µM]
Cc1ccc(S(=O)Cc2ccc(C(=O)N3CCN(C4CCCCC4)CC3)o2)cc1 (configuration not stated) -22.5%
Nc1nc(NCC2CCCO2)nc(Nc2ccccc2F)c1[N+](=O)[O-] (configuration not stated) -0.227%
Cc1ccccc1CNC(=O)c1ccc(NC(=O)N2CCCCc3ccccc32)cc1 4.84%
Cc1ccc(-c2c3c(=O)n(C)c(=O)n(C)c3cn2-n2cnnc2)cc1 -8.21%
CCCCN(C)c1nnc(NC(=O)Nc2ccc(Br)c(C)c2)s1 22.1% [at 9.22 µM]
CCOc1ccc(CNC(=O)C2CCCN(S(=O)(=O)N(CC)c3ccc(OCC)cc3)C2)cc1 (configuration not stated) 18%
COC(C[C@H](O)CC(=O)[C@@H](C)OCc1ccccc1)OC 18%
Cc1ccccc1Cn1c(C)c(C(=O)NCc2cccc(C(F)(F)F)c2)sc1=O 22.3%
CCN(CCCNC(=O)c1ccc(Sc2ccc(C)cc2)c(NC(C)=O)c1)c1cccc(C)c1 14.4%
Cc1cc([N+](=O)[O-])c(N2CCC[C@@H]2C(=O)O)c([N+](=O)[O-])c1 -26.4%
CCc1noc(C)c1C(=O)N1CCN(S(=O)(=O)c2cccc(C(F)(F)F)c2)CC1 15.9%
COc1ccc(NC(=O)CN(C)C(=O)c2ccc(NC3CC3)c([N+](=O)[O-])c2)cc1 -18.7%
O=C(O)c1ccc(CSc2nc3cccnc3n2Cc2cccc(F)c2)cc1 0%
CCOC(=O)c1cc(-c2ccccc2)n(-c2cccc(C(=O)Nc3cc(OC)cc(OC)c3)c2)c1C 13.5%
Cc1c(-c2nc(-c3ccc4c(c3)OCO4)no2)nnn1-c1ccc(Br)cc1F 13.5%
CCC(=O)N1CCc2cc(Br)cc(S(=O)(=O)NCc3ccc(Cl)cc3)c21 22%
Cc1ccc(C(=O)Nc2ccccc2F)cc1S(=O)(=O)N1CCOCC1 18%
COc1cc(NC(=O)CN2CCN(S(=O)(=O)c3ccc(Br)cc3)CC2)cc(OC)c1 -18.8%
N/C(Cc1ccc([N+](=O)[O-])cc1)=N\OC(=O)COc1ccc2ccccc2c1 14.2%
O=S(=O)(c1ccccc1)N1CCC(c2ccccc2)CC1 0.641%
COc1ccc(C2NC(=O)N(C)C3=C2C(=O)N(c2ccc(C(=O)O)cc2)C3)cc1 (configuration not stated) -4.05%
Cc1ccccc1OCc1nc2c3cnn(-c4ccccc4F)c3ncn2n1 22%
CCc1ccccc1NC(=O)c1sc2nc3c(cc2c1N)CN(Cc1ccccc1)CC3 21%
COc1cc(CN(CC2CCCO2)C(=O)c2ccccc2F)cc(OC)c1OC (configuration not stated) 6.37%
Cc1cccc(C)c1NC(=O)N1CC(C)OC(C)C1 (configuration not stated) -20.1%
CSc1nc(=O)c2c(n1C)NC(=O)CC2c1ccccc1OC(C)C (configuration not stated) 5.81% [at 9.22 µM]
COCCCNC(=O)c1ccc2c(c1)ncn2-c1ccccc1OC 7.43%
Cc1ccc(Nc2nc3ccccc3nc2-n2nc(C)cc2C)c(Cl)c1 27.7%
COc1ccc(-c2noc(-c3ccc(N4CCN(c5ccccc5)CC4)c([N+](=O)[O-])c3)n2)cc1OC 22.5%
Cc1ccc(S(=O)(=O)c2nc(-c3ccco3)oc2SCC(=O)Nc2ccc(F)cc2)cc1 25%
Cc1cccc(CCNC(=O)c2ccc3c(c2)nc2n3CCC(C)C2)c1 (configuration not stated) 5.91%
Cc1ccc(NC(=O)C(=O)NCC(c2cccnc2)N2CCOCC2)cc1 (configuration not stated) 20.9%
CC(C)(C)c1ccc(C(=O)NCC(c2ccc(Cl)cc2)N2CCOCC2)cc1 (configuration not stated) 0%
Cc1cccc(N2CCN(C(=O)c3ccc4c(c3)CCN4S(=O)(=O)c3ccccc3)CC2)c1C 18.4%
CCC1CCCCN1C(=O)Cn1c(=O)n(CCCCCC(=O)NCc2ccccc2)c(=O)c2sccc21 (configuration not stated) 3.01%
O=C(NNc1nc(N2CCCC2)nc(N2CCCC2)n1)c1ccccc1 5.54%
COc1ccc2c(c1)C(c1cccs1)=NNC(c1cccnc1)=N2 -15% [at 9.22 µM]
COc1ccc(S(=O)(=O)c2c(Nc3ccc(C)cc3)sc(C(=O)c3ccc(C)cc3)c2N)cc1 12.2%
CCc1nnc(SCc2nc(-c3cccc(C)c3)oc2C)c2cc3sc(C)cc3n12 9.11%
CC(C)(C)NC(=O)NC(=O)COC(=O)Cc1c(F)cccc1Cl 24.5%
COc1ccccc1CNC(=O)C(=O)NCC(c1ccco1)S(=O)(=O)c1ccc(F)cc1 (configuration not stated) 18.5%
CCOC(=O)C1CCCN(C(=O)Cn2ncc3c(C)n(Cc4ccc(F)cc4)c(C)c3c2=O)C1 (configuration not stated) 14.2%
Cc1nc2ccn(Cc3cccs3)c(=O)c2cc1C(=O)NCc1ccc(Cl)cc1 -22%
Cc1ccc2c(c1)N(C(=O)CCC(=O)N1CCc3ccccc3C1)CCO2 15.3%
NC(=O)CSc1c[nH]c2ccccc12 -0.941%
N#C/C(=C\c1ccccc1F)c1nc2ccccc2c(=O)[nH]1 3.78%
Cc1cccc(N2CCN(S(=O)(=O)c3ccc4[nH]c5c(c4c3)CCCCC5)CC2)c1C -17.8%
CC(C)C[C@@H]1Cc2[nH][nH]c(=O)c2[C@H](CCc2ccccc2)O1 6.76%
Cc1nnc(SCC(=O)Nc2cccc(N)c2)n1-c1ccccc1 7.19%
Cc1cccn2c(=O)c3cc(C(=O)NC(C)c4ccccc4)c(=N)n(CCCO)c3nc12 (configuration not stated) -8.98%
CCc1cccc(CC)c1NC(=O)Cn1c(=O)c(-c2cc(C)ccc2NC(C)=O)nc2ccccc21 11.5%
CCN(CC)c1ccc(NS(=O)(=O)c2cc(-c3cc(C)no3)ccc2C)c(C)c1 -14.9%
CCOC(=O)c1ccc2c(c1)N(Cc1cccc(OC)c1)C(=O)c1ccccc1S2(=O)=O 11.1%
CCc1ccccc1N(C)C(=O)C1CCCN(c2ncnc3onc(-c4ccc(F)cc4)c23)C1 (configuration not stated) 13.9%
CCCCc1nn2c(=O)cc(COC(=O)c3ccc(NC(=O)c4ccccc4C)cc3)nc2s1 6.4%
Cc1nnc(SCc2cc(=O)c3cc(F)ccc3[nH]2)n1C 13.1%
COc1ccc(N2CCN(C3=NS(=O)(=O)C(c4cccc(Br)c4)=C3C)CC2)cc1 15.8%
COc1ccc([C@H]2CC(=O)C=C(c3ccc(CO)cc3)C2)cc1 4.37%
Cc1c(Cl)cccc1NC(=O)Cn1cc(C(=O)c2cccs2)c2ccccc21 22.8%
O=C(NCCCc1ccccc1)c1ccc2c(c1)sc1nc(-c3ccc(F)cc3)cn12 1.87%
COc1ccccc1C1C(C(=O)N2CCCCC2)=C(C)Nc2nc3ccccc3n21 (configuration not stated) 15.8%
O=C(CCOc1ccccc1)N(Cc1cccnc1)c1nc2ccc(Cl)cc2s1 20.1%
Cc1ccccc1NC(=O)CSC1=NCCN1 16.4%
COc1cccc(NC(=O)CN(C)C(=O)c2cc(Cl)nc3ccccc23)c1 14.2%
CCOC(=O)CN1C(=O)C(O)(CC(=O)c2ccccn2)c2ccccc21 (configuration not stated) 9.65%
COc1ccc(N(CC(=O)N2CCCCCC2)S(=O)(=O)c2ccccc2)cc1 -22.5%

Potency, inactive:
COc1ccccc1C(=O)Nc1cccc(C(=O)N2CCOCC2)c1

Potency, active:
O=C(CO/N=C/c1ccccc1O)NNC(=O)c1ccccc1Cl 3.16 µM
Clc1cccc(Cc2c(-c3cccc(Cl)c3)nc3ccc(Cl)cn23)c1 12.6 µM
Cc1cccc(NC(=O)c2cc3c(C)nn(-c4ccccc4)c3s2)c1 35.5 µM
C=CCn1c(-c2sc(-c3ccccc3)nc2C)n[nH]c1=S 35.5 µM
O=c1[nH]snc1-c1c(Cl)cccc1Cl 17.8 µM
O=[N+]([O-])c1ccc2c(c1)Nc1nc3ccccc3nc1N2 22.4 µM
Clc1ccc(C2=CSC3=Nc4cccc5cccc(c45)N23)cc1 17.8 µM
O=C1C=C(c2cccc(Cl)c2)C[C@@H](c2ccc(F)cc2)C1 22.4 µM
Cc1nc(C)c(-c2csc(NCCc3ccccc3)n2)s1 15.8 µM
CCOC(=O)c1ccc(CSc2nnc3cc(C)c4ccccc4n23)cc1 22.4 µM
COc1ccccc1N1CCN(/N=C\C(Br)=C\c2ccccc2)CC1 11.2 µM
CCCc1ccc(OCC(=O)NNC(=S)NC(=O)c2ccco2)cc1 3.98 µM
CCOc1cc(/C=N/O)cc(Br)c1OC 11.2 µM
CC1CCN(C(=O)CN(c2ccc(Oc3ccccc3)cc2)S(C)(=O)=O)CC1 12.6 µM
O=C(CSCc1ccc([N+](=O)[O-])cc1)NCCSCc1ccccc1 20 µM
O=C(C(=O)N1CCC(c2ccccc2)CC1)c1ccccc1 12.6 µM
Nc1ccccc1Sc1ccc(C(F)(F)F)cc1[N+](=O)[O-] 11.2 µM
